Laboratory results published in PubChem BioAssay (NCATS).
“And” between values parts separate entries of the source, which are not always exact repeats. Identical values can stand only once. Values without a mark were called inactive. Records with an inconclusive call do not appear. A call without a number means that no potency is given here. The source made the active and inactive calls. Unless noted, calls follow the shape of the dose curve; as a rule, active = well fitted curve in the direction sought with a large enough effect; inconclusive = small, poorly fitted or top-dose-only effect, or another doubt; inactive = no such curve, though single readings can be large; an effect the other way counts as inactive or inconclusive.

Test system: not listed separately
Assay: Cell Viability - LYMP2-024 (AID 988);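 also: cells exposed to compound for 24 hr at 37 °C; nearly all actives have a fitted effect of over 60% in size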
Settings: LYMP2-024 lymphoblastoid cell viability; series mostly up to 92.2 µM
In short: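 Cells at 2500 per well received compound for 24 hr after a 5 hr settling period. Viability was scored by CellTiter-Glo luminescence, with AC50 from Hill fits.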
With `S=c1[nH]c2ccccc2s1` the Potency was “inactive”.
For `Nc1ccc(O)c(C(=O)O)c1`, the Potency was “inactive”.
With `O=C1CN(/N=C/c2ccc([N+](=O)[O-])o2)C(=O)N1` the Potency was “inactive”.

Target: Alpha-galactosidase A (Homo sapiens) (UniProt P06280)
Sequence (P06280 whole entry, looked up): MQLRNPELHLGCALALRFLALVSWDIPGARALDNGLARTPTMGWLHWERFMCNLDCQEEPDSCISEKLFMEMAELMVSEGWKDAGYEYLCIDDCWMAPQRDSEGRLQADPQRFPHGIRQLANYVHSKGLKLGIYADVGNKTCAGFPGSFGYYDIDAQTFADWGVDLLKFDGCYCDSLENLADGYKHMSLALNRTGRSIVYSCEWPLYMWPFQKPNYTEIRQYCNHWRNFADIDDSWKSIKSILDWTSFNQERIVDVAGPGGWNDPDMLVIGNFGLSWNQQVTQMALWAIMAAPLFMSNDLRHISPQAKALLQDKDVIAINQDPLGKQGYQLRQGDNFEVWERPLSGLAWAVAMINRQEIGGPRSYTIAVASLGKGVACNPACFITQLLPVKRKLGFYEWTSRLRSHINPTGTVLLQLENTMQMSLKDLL
Assay: Counterscreen for Glucocerebrosidase Inhibitors: qHTS Assay for Human alpha-Galactosidase at pH 4.5 (AID 992)
Settings: purified enzyme, fluorogenic substrate; series mostly up to 76.9 µM
In short: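 Fluorogenic 4-MU alpha-D-galactoside (80 uM) hydrolysis, 2 nM enzyme, pH 4.5 citrate buffer + 0.005% Tween-20; 20 min RT; NaOH/glycine pH 10 stop; Ex365/Em440. Compounds titrated 0.7 nM–77 uM; Hill-equation AC50.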
In the case of `N[C@@H](CC(=O)O)C(=O)O`, the outcome is reported as “inactive”.
For `CC(C)(C=O)Cc1cc(C(C)(C)C)c(O)c(C(C)(C)C)c1`, the outcome was “inactive”.
With `Oc1ccccc1O` the outcome was “inactive”.
For `CCCCCCCC/C=C\CCCCCCCC(=O)NCCO`, the outcome was “inactive”.
In the case of `CCN1/C(=C/C(C)=O)Sc2ccc(OC)cc21`, the outcome is reported as “inactive”.
In the case of `O=c1[nH]c2ccccc2n1CCCN1CCN(C(c2ccccc2)c2ccccc2)CC1`, the outcome is reported as “inactive”.
In the case of `O=C1C(SCCO)=C(SCCO)C(=O)c2ccccc21`, the outcome is reported as “inactive”.
With `O=c1[nH]c2cc(Cl)c(Cl)cc2[nH]c1=O` the outcome was “inactive”.
For `COc1cc(OC)c(/C=C2/C(=O)Nc3ccccc32)c(OC)c1`, the outcome was “inactive”.
In the case of `CC(C)NC[C@H](O)COc1cccc2[nH]ccc12`, the outcome is reported as “inactive”.
With `O=C1NC(O)=NC1(c1ccccc1)c1ccccc1` the outcome was “inactive”.
With `N[C@H](CCCP(=O)(O)O)C(=O)O` the outcome was “inactive”.
In the case of `O=C(c1cc(O)c(O)c([N+](=O)[O-])c1)c1ccccc1F`, the outcome is reported as “inactive”.
With `NC[C@@H]1O[C@H](C23CC4CC(CC(C4)C2)C3)Cc2c1ccc(O)c2O` the outcome was “inactive”.
In the case of `O=S(=O)(c1cccc2c(I)cccc12)N1CCCNCC1`, the outcome is reported as “inactive”.
In the case of `CCCN(CC1CC1)c1nc(C)nc(Nc2c(Cl)cc(Cl)cc2Cl)c1Cl`, the outcome is reported as “inactive”.
For `NCCCS(=O)(=O)O`, the outcome was “inactive”.
With `O=C(Nc1cccc(C(=O)Nc2ccc(S(=O)(=O)O)c3cc(S(=O)(=O)O)cc(S(=O)(=O)O)c23)c1)Nc1cccc(C(=O)Nc2ccc(S(=O)(=O)O)c3cc(S(=O)(=O)O)cc(S(=O)(=O)O)c23)c1` the outcome was “inactive”.

Test system: not listed separately
Assay: Cell Viability - LYMP1-002 - Assay at 24 hr (AID 993)
Settings: LYMP1-002 lymphoblastoid cells viability; series mostly up to 92.2 µM
In short: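 Viability was judged from intracellular ATP using a luciferase read-out, following a 24-hour compound incubation at 37 C of lymphoblastoid cells seeded at 2500 per well. Concentration-response data were fitted to the Hill equation for AC50.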
For `Oc1ccccc1O`, the Potency was “inactive”.
With `S=c1[nH]c2ccccc2s1` the Potency was “inactive”.
With `Nc1ccc(O)c(C(=O)O)c1` the Potency was “inactive”.
With `O=C1CN(/N=C/c2ccc([N+](=O)[O-])o2)C(=O)N1` the Potency was “inactive”.

Target: alpha-glucosidase (Oryza sativa, rice) (UniProt Q653V4)
Assay: Counterscreen for Glucocerebrosidase Inhibitors: qHTS Assay for Rice alpha-Glucosidase at pH 5.0 (AID 997)
Settings: rice alpha-glucosidase enzyme activity; series mostly up to 76.9 µM
In short: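 Endpoint fluorogenic assay at pH 5.0: compounds (0.7 nM to 77 uM) titrated against 4 nM rice enzyme and 400 uM 4-MU-alpha-glucoside for 20 min at room temperature; NaOH/glycine stop, read ex 365/em 440 nm, Hill-fitted AC50.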
With `N[C@@H](CC(=O)O)C(=O)O` the outcome was “inactive”.
In the case of `CC(C)(C=O)Cc1cc(C(C)(C)C)c(O)c(C(C)(C)C)c1`, the outcome is reported as “inactive”.
With `Oc1ccccc1O` the outcome was “inactive”.
For `CCCCCCCC/C=C\CCCCCCCC(=O)NCCO`, the outcome was “inactive”.
With `CCN1/C(=C/C(C)=O)Sc2ccc(OC)cc21` the outcome was “inactive”.
In the case of `O=c1[nH]c2ccccc2n1CCCN1CCN(C(c2ccccc2)c2ccccc2)CC1`, the outcome is reported as “inactive”.
In the case of `O=C1C(SCCO)=C(SCCO)C(=O)c2ccccc21`, the outcome is reported as “inactive”.
In the case of `O=c1[nH]c2cc(Cl)c(Cl)cc2[nH]c1=O`, the outcome is reported as “inactive”.
With `COc1cc(OC)c(/C=C2/C(=O)Nc3ccccc32)c(OC)c1` the outcome was “inactive”.
For `CC(C)NC[C@H](O)COc1cccc2[nH]ccc12`, the outcome was “inactive”.
In the case of `O=C1NC(O)=NC1(c1ccccc1)c1ccccc1`, the outcome is reported as “inactive”.
For `N[C@H](CCCP(=O)(O)O)C(=O)O`, the outcome was “inactive”.
In the case of `O=C(c1cc(O)c(O)c([N+](=O)[O-])c1)c1ccccc1F`, the outcome is reported as “inactive”.
With `NC[C@@H]1O[C@H](C23CC4CC(CC(C4)C2)C3)Cc2c1ccc(O)c2O` the outcome was “inactive”.
In the case of `O=S(=O)(c1cccc2c(I)cccc12)N1CCCNCC1`, the outcome is reported as “inactive”.
With `CCCN(CC1CC1)c1nc(C)nc(Nc2c(Cl)cc(Cl)cc2Cl)c1Cl` the outcome was “inactive”.
In the case of `NCCCS(=O)(=O)O`, the outcome is reported as “inactive”.
For `O=C(Nc1cccc(C(=O)Nc2ccc(S(=O)(=O)O)c3cc(S(=O)(=O)O)cc(S(=O)(=O)O)c23)c1)Nc1cccc(C(=O)Nc2ccc(S(=O)(=O)O)c3cc(S(=O)(=O)O)cc(S(=O)(=O)O)c23)c1`, the outcome was “inactive”.

Test system: not listed separately
Assay: qHTS Assay for Lipid Storage Modulators (AID 1519; calls by dose curve)
Settings: Drosophila S3 cells, BODIPY lipid droplet/cell ratio, laser cytometry; at 25.7 µM (top of the series); cells loaded with oleic acid
In short: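 Cells seeded at 5,000 per well were treated with compounds over a concentration series and loaded with oleic acid (400 uM, as added). Lipid droplet fluorescence (488 nm excitation, 500-530 nm channel) was read by laser-scanning cytometry and normalized to 20 uM Triacsin C.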
With `Nc1ccc(O)c(C(=O)O)c1` the activity change, negative = inhibition was 1.25%.
`CCCSc1ccc2nc(NC(=O)OC)[nH]c2c1` gave an activity change, negative = inhibition of -1.88%.
In the case of `Cc1c(N)c(=O)n(-c2ccccc2)n1C`, the activity change, negative = inhibition is reported as -0.255%.

Same assay, conditions: Drosophila S3 cells, BODIPY lipid droplet/cell ratio, laser cytometry; at 57.5 µM (top of the series); cells loaded with oleic acid
With `S=C(S)OC1CC2CC1C1CCCC21` (stereo not given) the activity change, negative = inhibition was -2.21%.
In the case of `N[C@@H](CC(=O)O)C(=O)O`, the activity change, negative = inhibition is reported as 4.62% and -0.577%.
Work on `CC(C(=O)O)c1ccc(C(=O)c2cccs2)cc1` (stereo not given) yielded an activity change, negative = inhibition of 15.6%.
Compound `Oc1ccccc1O` has an activity change, negative = inhibition of -4.75%.
With `CCCCCCCC/C=C\CCCCCCCC(=O)NCCO` the activity change, negative = inhibition was 1.41%.
Work on `CCN1/C(=C/C(C)=O)Sc2ccc(OC)cc21` yielded an activity change, negative = inhibition of 0.847%.
`S=c1[nH]c2ccccc2s1` showed an activity change, negative = inhibition of 12%.
In the case of `O=c1[nH]c2ccccc2n1CCCN1CCN(C(c2ccccc2)c2ccccc2)CC1`, the activity change, negative = inhibition is reported as 0.533%.
`CCCCCCCCCCCCCCCCCC(=O)NCC(COP(=O)([O-])OCC[N+](C)(C)C)OCC` (stereo not given) showed an activity change, negative = inhibition of -1.69%.
`O=c1[nH]c2cc(Cl)c(Cl)cc2[nH]c1=O` gave an activity change, negative = inhibition of -0.911%.
With `COc1cc(OC)c(/C=C2/C(=O)Nc3ccccc32)c(OC)c1` the activity change, negative = inhibition was -1.27%.
`CC(C)NC[C@H](O)COc1cccc2[nH]ccc12` showed an activity change, negative = inhibition of 1.59%.
With `CCCCCCCCCCCCCCCC(=O)OC(CC(=O)O)C[N+](C)(C)C` (stereo not given) the activity change, negative = inhibition was -1.01%.
`O=C1NC(O)=NC1(c1ccccc1)c1ccccc1` showed an activity change, negative = inhibition of 1.6%.
`CCCSc1ccc2nc(NC(=O)OC)[nH]c2c1` showed an activity change, negative = inhibition of 9.19%.
With `N[C@H](CCCP(=O)(O)O)C(=O)O` the activity change, negative = inhibition was 2.93% and -1.99%.
Work on `O=C(c1cc(O)c(O)c([N+](=O)[O-])c1)c1ccccc1F` yielded an activity change, negative = inhibition of -2.67%.
With `CN(C)c1ccc(/C=C2\C(=O)Nc3ccccc32)cc1` the activity change, negative = inhibition was 0.655%.
With `O=C(/C=C/c1ccc(O)c(O)c1)OCCc1ccccc1` the activity change, negative = inhibition was -2.35% and -20.7%.
For `O=C1CN(/N=C/c2ccc([N+](=O)[O-])o2)C(=O)N1`, the activity change, negative = inhibition was 8.89%.
`O=S(=O)(c1cccc2c(I)cccc12)N1CCCNCC1` gave an activity change, negative = inhibition of 1.19%.
With `CCCN(CC1CC1)c1nc(C)nc(Nc2c(Cl)cc(Cl)cc2Cl)c1Cl` the activity change, negative = inhibition was -0.101%.
Work on `O=C(O)CCCC[C@@H]1CCSS1` yielded an activity change, negative = inhibition of -3.03%.
With `CCCCCCCCCCCCCCCCCCNC(=O)OCC(COP(=O)([O-])OCC[n+]1ccsc1)OC` (stereo not given) the activity change, negative = inhibition was 0.643%.
With `O=C(OCc1ccccc1)c1ccccc1` the activity change, negative = inhibition was 9.34%.
Work on `Cc1c(N)c(=O)n(-c2ccccc2)n1C` yielded an activity change, negative = inhibition of 3.79%.
`C[C@@H](CN1CCC(Cc2ccccc2)CC1)[C@@H](O)c1ccc(O)cc1` gave an activity change, negative = inhibition of 0.466%.
In the case of `NCCCS(=O)(=O)O`, the activity change, negative = inhibition is reported as 4.47%.
In the case of `O=C(Nc1cccc(C(=O)Nc2ccc(S(=O)(=O)O)c3cc(S(=O)(=O)O)cc(S(=O)(=O)O)c23)c1)Nc1cccc(C(=O)Nc2ccc(S(=O)(=O)O)c3cc(S(=O)(=O)O)cc(S(=O)(=O)O)c23)c1`, the activity change, negative = inhibition is reported as 2.61%.
